# PubChem BioAssay AID2685 (National Center for Advancing Translational Sciences (NCATS), 2010)
# The whole screen tested about 320,000 compounds, of which about 2,100 (0.66%) were called active. Not shown: some 53% with an inconclusive outcome. Calls follow the shape of the dose curve; as a rule, active = well fitted inhibition curve with a large enough effect in the signal ratio, with a control signal flat (not every such curve was filed as active); inconclusive = small, poorly fitted or top-dose-only effect, or effect the other way, or a change in a side signal; inactive = flat fitted curve, though single readings scatter; the % refers to the signal ratio. Only a selection was taken, and actives are over-represented in it overall.
# Assay: qHTS Assay for Lipid Storage Modulators in Drosophila S3 Cells;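 as to cell number change: cells counted by Cell Tracker Red CMTPX staining in the red channel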; as to lipid storage change, negative = inhibition: % is scaled to controls: 0 for no effect and ±100 for the full control effect
# Settings: BODIPY lipid droplet fluorescence, 18-24 h, cells fed with added oleic acid; cell number change: measured here: cell count max response; series mostly up to 46.1 µM; lipid storage change, negative = inhibition: at the top concentration
# In short: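 Laser-scanning cytometry quantifies lipid droplet accumulation (500–530 nm total intensity; droplet/cell object ratio) in oleic acid-fed (400 uM added) Drosophila S3 cells treated with a concentration series. 20 uM Triacsin C defined 100% inhibition.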
# Potency is read from the fitted curve at half-maximal effect.
Structure (SMILES),outcome,cell number change [%],"lipid storage change, negative = inhibition",Potency
Cc1cc(=O)n2nc(N3CCCC3C(=O)NCCCN3CC(C)CC(C)C3)sc2n1 (configuration not stated),,-13.9,,5.17 µM (active)
COc1ccccc1C(=O)N/N=C(\C)CC(=O)Nc1ccc2c(c1)OCCO2,,22.4,,16.4 µM (active)
Cc1ccc(S(=O)(=O)N2CCOCC2)cc1NC(=O)COC(=O)CCC(=O)c1ccc(F)cc1,,14.2,17% (inactive),
O=Cc1cccn1-c1sc2c(c1C(=O)O)CCCC2,,-5.54,0.304% (inactive),
COC(=O)CC(NC(=O)C1CC1)c1ccc2c(c1)OCO2 (configuration not stated),,,4.85% (inactive),
CC(=O)Nc1ccc(NC(=O)C2CC(=O)Nc3nc4ccccc4n32)cc1 (configuration not stated),,-1.64,9.73% (inactive),
CCOC(=O)c1c(NC(=O)c2ccc(S(=O)(=O)N3CCOCC3)cc2)sc2c1CCN(C(C)C)C2,inactive,6.84,,
c1ccc(-c2csc3ncnc(NCc4ccccn4)c23)cc1,,-13.1,-14.3% (inactive),
CC1=NN(Cc2ccccc2)C(=O)C1,,11.6,-22.5% (inactive),
CCOc1cc(S(=O)(=O)NCc2ccccc2)ccc1Br,inactive,-16.8,,
CCN(CC)S(=O)(=O)c1ccc(N2CCOCC2)c(NS(=O)(=O)c2ccc(C)c(C)c2)c1,,16,-10.2% (inactive),
COc1ccccc1CNC(=O)CN(C)S(=O)(=O)c1ccc2c(c1)c(=O)n(C)c(=O)n2C,,,,9.2 µM (active)
O=P(O)(OCc1ccccc1)OCc1ccccc1,,4.18,5.37% (inactive),
Cc1ccc(-c2csc3nc[nH]c(=O)c23)cc1C,inactive,-18.4,,
Cc1cc(F)ccc1S(=O)(=O)N1CCCOC1CNC(=O)C(=O)NC1CCCC1 (configuration not stated),,13.2,-1.42% (inactive),
COc1cccc(-c2cc(C(=O)Nc3ccc4c(c3)OCCO4)c3ccccc3n2)c1,inactive,,,
COCCOC(=O)c1c(NC(=O)COC(=O)c2ccc(C)o2)sc(C(N)=O)c1C,,-10.2,-24.5% (inactive),
CCOC(=O)c1c2ccccc2[n+]([O-])n1CCO,,-10.4,,18.4 µM (active)
Cc1c(Cc2ccccc2)c(=O)oc2cc(OCC(=O)N3CCC(C(N)=O)CC3)ccc12,,23.5,-27.3% (inactive),
CC(C)(C)c1cc(C(=O)CCN2CCOCC2)cc(C(C)(C)C)c1O,,-17.7,,29.1 µM (active)
Cn1c(=O)c2c(SCC(=O)NCc3ccco3)nc(-c3ccccc3Cl)nc2n(C)c1=O,,-20.7,,8.91 µM (active)
C=CCN(C(=O)c1oc2c(Cl)cc(C)cc2c1C)C1CCS(=O)(=O)C1 (configuration not stated),,7.31,,20.6 µM (active)
COc1ccc(NS(=O)(=O)c2cccc(C(=O)N/N=C(\C)c3ccc(-n4ccnc4)cc3)c2)cc1,inactive,11.3,,
CC(C)(/C=N/O)N(O)C=C1C=CC(=O)C=C1,,1.11,0.34% (inactive),

Structure (SMILES),outcome,cell number change [%],"lipid storage change, negative = inhibition",Potency
CCOc1ccc(NC(=O)CCS(=O)(=O)c2ccc(C)cc2)cc1,,9.92,-5.54% (inactive),
Cc1ccc(N=Nc2ccc(O)c3ncccc23)cc1,,-11.6,0.161% (inactive),
Cn1ncc(N=Cc2ccccc2[N+](=O)[O-])c1C(N)=O,,-4.8,12.9% (inactive),
Cc1ccc(NC(=O)N2CCN(C(=O)c3ccco3)CC2)cc1Cl,,-6.19,-0.198% (inactive),
Cc1ccccc1OCC1CNC(=O)O1 (configuration not stated),,6.67,1.82% (inactive),
O=c1c2[nH]c3ccc(F)cc3c2ncn1Cc1ccncc1,inactive,1.6,,
CC(C)NC(=O)c1ccccc1NC(=O)CS(=O)(=O)Cc1ccccc1,inactive,14.5,,
COC(=O)CN(c1cccc(OC)c1)S(C)(=O)=O,,-6.69,,16.4 µM (active)
COc1ccc(NC(=O)C2C(c3ccccc3)C2(Cl)Cl)cc1 (configuration not stated),inactive,19.2,,
CCC(C)Oc1nc2c(c(=O)n(C)c(=O)n2C)n1C (configuration not stated),,14.8,5.16% (inactive),
O=S(=O)(c1ccc2ccccc2c1)N1CCN(C2CCN(Cc3ccccc3)CC2)CC1,,21,,5.8 µM (active)
CCOC(=O)CSc1ccc(S(=O)(=O)N2CCCCC2)cc1[N+](=O)[O-],,12.9,11.2% (inactive),
CC(=O)NS(=O)(=O)c1ccc(NC(=O)c2cc3c(=O)n4ccccc4nc3s2)cc1,,21.8,5.64% (inactive),
CN(c1ccccc1)S(=O)(=O)c1ccc(C(=O)OCC(=O)N2CCOCC2)cc1,inactive,,,
CCOc1cc(/C=C2\COc3ccccc3C2=O)ccc1OCC(=O)N(C)C,inactive,-5.65,,
Cc1cccc(NC(=O)CN2C(=O)N/C(=C\c3ccc(-c4cccc(C(=O)O)c4)o3)C2=O)c1,,-0.725,0.48% (inactive),
Cc1ccc(S(=O)(=O)N2CCC(C(=O)N[C@@H](C)C(=O)NCCc3ccccc3)CC2)cc1,,4.36,11.5% (inactive),
COc1ccc(Nc2cc(C)c3cc([N+](=O)[O-])ccc3n2)cc1,inactive,3.7,,
O=C(Nc1nccs1)c1ccc(-c2ccc(F)c(Cl)c2)o1,,-11.8,,10.3 µM (active)
CCc1cc(C(=O)N2CCCC(CCC(=O)N3CCN(c4ccccn4)CC3)C2)no1 (configuration not stated),,-4.75,-10% (inactive),
Cc1cccc(NC(=O)c2c(C)nc3ccccn23)c1,,6.85,6.1% (inactive),
COC(=O)/C=C1\SC(=Nc2ccccc2)NC1=O,,10.6,-66.9% (inactive),
Cc1ccc(NC2SC(=O)N(CC(=O)O)C2=O)cc1 (configuration not stated),,-7.73,,23.1 µM (active)
Cc1ccc(C(=O)NCCNC(=O)c2ccco2)cc1C,inactive,19.6,,
